Screening results from PubChem.
This is one part of a sample in which hits are shown more often than they occur.
KDM5B inh: inhibitors of human KDM5B histone demethylase; Q9UGL1; AID 1347165; 2.6% of 220,000 active; Potency, µM (titrated, usually from 57.7 µM), hits mostly inhibitors; KDM5B demethylase, FDH-coupled NADH fluorescence (FDH is formaldehyde dehydrogenase); active means well fitted inhibition curve with a large enough effect; further: nearly all actives have a fitted effect of over 70% in size
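Coupled FDH/NAD⁺ fluorescence readout. KDM5BΔAP 200 nM final; compound titration, 10 min RT preincubation; substrate mix 12.5 µM H3K4me3, 25 µM 2-OG, 50 µM Fe(II), 100 µM ascorbate, 0.25 mM NAD⁺, 0.25 U/mL FDH; ΔRFU over 30 min.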
Each line names hits and unclear results; the compound was inactive in the other large screens.

Cc1cc(-c2nc3ccncc3[nH]2)c(C)[nH]1	KDM5B inh 32µM
C=C(C)Cn1c(N2CCOCC2)nc2c1c(=O)n(C)c(=O)n2C	none
COc1ccc(C)cc1-n1nnc(-c2nc(-c3ccccc3C)no2)c1N	none
COc1ccc(CCC(=O)OCC(=O)c2cccc(Br)c2)cc1OC	none
COc1cccc(-c2nc(CS(=O)(=O)CC(=O)Nc3ccc(F)cc3F)c(C)o2)c1	none
O=C(N[C@H]1CCN2C(=O)c3cc(-c4ccccc4)ccc3NC(=O)[C@H]12)C1CCCC1	none
CCCCn1c(=O)[nH]c(=O)c2c1nc(CSc1nnnn1-c1ccc(C)cc1)n2CC	none
COc1ccc(C(CC(=O)NCCC(C)C)c2c[nH]c3ccccc23)c(OC)c1 (stereo not drawn)	none
COc1cccc(NC(=O)C2(C)CCc3cnc(NCc4ccccc4)nc32)c1 (stereo not drawn)	none
COc1ccc(C2=NOC3(CCN(Cc4ccc(F)cc4)C3)C2)cc1 (stereo not drawn)	none
Cc1ccc(F)cc1NC(=O)COC(=O)c1n[nH]c(=O)c2ccccc12	none
COc1ccc(OC)c(CNC(=O)CN(C(=O)C2=C(C)OCCS2)c2ccc(Cl)cc2)c1	none
Cc1cc(C)c(C(C)NC(=O)Cn2nnn(-c3ccccc3)c2=O)cc1C (stereo not drawn)	none
C[S+](=O)([O-])c1ccc(-c2cc(C(=O)N3CCCC3)nn3cccc23)cc1	none
CC1(C)CC(=O)C/C(=N/NC(=O)c2cccc(Br)c2)C1	none
CCCc1noc(C(C)N2CCC(c3nc4cc(Cl)ccc4o3)CC2)n1 (stereo not drawn)	none
CCOC(=O)c1[nH]c2ccc(F)cc2c1NC(=O)c1ccccc1F	none
Cc1c(-c2ccccc2)oc2c(C(=O)Nc3ccc(C(N)=O)cc3)cccc2c1=O	none
Cn1ccc2c(C(=O)NCc3cccnc3)nc(-c3cnn(Cc4ccccc4)c3)cc21	none
CCc1ccc(-c2nc(C3CC(=O)N(c4ccc(C)cc4)C3)no2)cc1 (stereo not drawn)	none
Cc1cc(C)n(CC(=O)N[C@@H]2CN(Cc3cccnc3)C[C@H]2CN(C)C)n1	none
O=C1CC2CCN(Cc3ccccc3)CC2CCN1 (stereo not drawn)	none
Cc1cc(SCC(=O)Nc2c(F)cccc2F)nc2ccccc12	none
Cc1ccc(NC(=O)c2cc3n(n2)CC(c2ccc(Cl)cc2)OC3)cc1F (stereo not drawn)	KDM5B inh 28µM
COCC(=O)Nc1nc2c(s1)C[C@@H]1[C@](C)(CO)[C@H](O)CC[C@@]1(C)[C@@H]2CC(=O)NCc1cccnc1	none
COc1ccc(OCCNC(=O)Cc2n[nH]c(=O)c3ccccc23)cc1	none
CC(C)(C)c1cc(-c2cc(Br)c(O)c(C(C)(C)C)c2)cc(Br)c1O	none
NC(=O)C(OC(=O)c1ccccc1)C(OC(=O)c1ccccc1)C(=O)O (stereo not drawn)	none
O=C(COC(=O)c1cc(Br)c[nH]1)NCc1ccc(F)cc1	none
COc1cccc(NC(=O)O[C@@H]2CO[C@H]3[C@@H]2OC[C@@H]3Nc2nccc(-c3ccccc3)n2)c1	none
Cc1ccc(S(=O)(=O)N(C)C)cc1C(=O)NC(c1ccc2c(c1)OCCO2)C(C)C (stereo not drawn)	none
COc1ccc(Cl)cc1NC(=O)Cn1cccc1-c1nc(-c2ccccc2)no1	none
CNC(=O)c1cccc(-c2cnc(Nc3ccc(F)c(Cl)c3)c3c2CCO3)c1	KDM5B inh 35µM
COc1cc(C2C3CCCCC3(O)CCN2Cc2ccc(Cl)cc2)ccc1O (stereo not drawn)	none
COC(=O)c1cc2oc(C)cc2n1Cc1ccccc1	none
O=c1[nH]c(-n2cccc2)c(-c2c(-c3ccccc3)[nH]c3[nH]c(=O)[nH]c(=O)c23)c(=O)[nH]1	none
COC(=O)CNC(=O)C1CCCN(C(=O)c2cc3ccccc3[nH]2)C1 (stereo not drawn)	none
O=C1CCN(C(=O)Cc2cccc(F)c2)CCOCCN1	none
CC(=O)N1CCN(c2cc(-c3ccc(Cl)cc3)nc3c(C)noc23)CC1	none
Clc1ccc(COc2ccc(CNC3CC3)cc2)cc1	none
CC(=O)Nc1cccc(-c2cc(-c3c(C)noc3C)c3cncn3c2)c1	KDM5B inh 40µM
CCN(CCNC(=O)c1cc2c(s1)CN(C1CC1)C2)c1cccc(C)c1	none
COc1ccccc1CNC(=O)C[C@@H]1c2nc(-c3cccnc3)sc2C[C@@H]2[C@](C)(CO)[C@H](O)CC[C@]21C	KDM5B inh 25µM
CC(C)S(=O)(=O)N1CCC(Nc2cccnc2)C1 (stereo not drawn)	KDM5B inh 8.9µM
Cc1nn(C)cc1CN(C)C(=O)CCn1nc(C(F)(F)F)c(Br)c1C	none
CCc1ccc2c(CSc3nc4nc(C)cc(C)n4n3)cc(=O)oc2c1	none
Cc1ccccc1CN1CCc2nc(C(=O)Nc3ccccc3)oc2CC1	KDM5B inh 28µM
CC(OC(=O)C12CC3CC(CC(C3)C1)C2)C(N)=O (stereo not drawn)	none
O=C1c2cnc(-c3ccsc3)nc2OCCN1c1cccc(C(F)(F)F)c1	none
CN1CCC(Cn2ccc3c(N4CCOCC4)nc(-c4cccc5[nH]ccc45)cc32)CC1	KDM5B inh 7.94µM
Cc1scc(C(=O)NCc2cccnc2)c1C	none
CCn1cnc2c1c(=O)n(CC(=O)Nc1ccc(OC(F)F)cc1)c(=O)n2Cc1ccccc1	none
O=C(Nc1ccc(Cl)cc1)N1CCc2nc(-c3ccc(Cl)cc3)nc(-c3ccccc3)c2C1	none
O=C(NCc1nnc2ccc(-c3ccc(Cl)cc3)nn12)c1cc(F)ccc1Cl	KDM5B inh 16µM
